In PubChem BioAssay one finds growth inhibition, inhibition and outcome data, which are given here for 20 compounds.

The structures appear in SMILES notation. A number with no mark means an inactive call. For some of these results: Entries with a potency or affinity are not part of this list. The source made the active and inactive calls. Unless noted, no rule for the calls is given here.

Test [1] can be described thus: antimalarial activity against Dd2 strain (AID 2302;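 active = growth inhibition above 50% at the single 2 µM test dose, taken to imply half-maximal potency below 2 µM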;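 also: 0% = DMSO untreated growth and 100% = chloroquine plus artemisinin killed control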). Particulars: P. falciparum Dd2 in RBCs, LDH growth readout, 72 h; at 2 µM; stronger effect = higher value.
The nature of test [2]: HepG2 cytotoxicity, primary screen, cytotoxicity control for P. falciparum antimalarial project, cell-based, ATP luminescence (AID 2303;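 active = inhibition above 50%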;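 also: 0% = DMSO wells and 100% = digitonin-killed cells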). The note with it: HepG2 viability, 24-48 h, at 10 µM, stronger effect = higher value.
Test [3] has as its target L-lactate dehydrogenase (Plasmodium falciparum (isolate CDC / Honduras)) (UniProt Q27743). Briefly: PfLDH activity inhibition – cell lysate, 3D7 strain, counter-screen for P. falciparum growth inhibition project (AID 2304).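 Also: 0% = vehicle and 100% = reference inhibitor.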 The note with it: P. falciparum 3D7 crude extract, LDH APAD/NBT absorbance; at 2 µM; stronger effect = higher value.
A short description of test [4]: inhibition of 3D7 malaria parasite growth – strain 3D7 (AID 2306).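 Also: 0% = DMSO wells and 100% = chloroquine plus artemisinin control wells.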 Particulars: P. falciparum 3D7 erythrocytic growth, LDH absorbance, 72 h; at 2 µM; stronger effect = higher value.
The target of test [5] is Calcium-dependent protein kinase 1 (Plasmodium falciparum (isolate 3D7)) (UniProt P62344). The test is described as follows: PfCDPK1 kinase inhibitors, biochemical, TCAMS library (AID 1159585; cut-off not given, nearly all actives have IC50 up to about 0.98 µM;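 also: inhibitors leave more ATP so luminescence rises with inhibition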). The note with it: recombinant PfCDPK1, Kinase-Glo ATP depletion luminescence.
Calcium-dependent protein kinase 1 (Plasmodium falciparum (isolate 3D7)), sequence (P62344 whole entry, looked up): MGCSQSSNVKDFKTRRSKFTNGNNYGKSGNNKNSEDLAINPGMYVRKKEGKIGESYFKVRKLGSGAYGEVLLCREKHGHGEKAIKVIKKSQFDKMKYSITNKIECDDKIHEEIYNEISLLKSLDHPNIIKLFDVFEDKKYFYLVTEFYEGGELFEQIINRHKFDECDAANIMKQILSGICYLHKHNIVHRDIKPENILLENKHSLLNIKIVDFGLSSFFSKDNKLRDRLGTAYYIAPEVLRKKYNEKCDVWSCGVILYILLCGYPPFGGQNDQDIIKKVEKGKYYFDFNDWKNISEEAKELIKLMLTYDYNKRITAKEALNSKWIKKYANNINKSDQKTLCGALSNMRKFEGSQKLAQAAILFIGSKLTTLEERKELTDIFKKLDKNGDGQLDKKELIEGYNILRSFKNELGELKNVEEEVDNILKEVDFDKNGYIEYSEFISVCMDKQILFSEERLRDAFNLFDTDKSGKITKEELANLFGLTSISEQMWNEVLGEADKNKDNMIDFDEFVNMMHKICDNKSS
The target of test [6] is Plasmodium falciparum protein kinase 6 (PK6, PF3D7_1337100) (UniProt Q8IDW1). Briefly: PfPK6 kinase inhibitors, biochemical, TCAMS library (AID 1159586). Particulars: recombinant PfPK6, Kinase-Glo ATP depletion luminescence. (Kinase-Glo reads ATP consumption through a luciferase reaction.)
Plasmodium falciparum protein kinase 6 (PK6, PF3D7_1337100), sequence (Q8IDW1 1-305): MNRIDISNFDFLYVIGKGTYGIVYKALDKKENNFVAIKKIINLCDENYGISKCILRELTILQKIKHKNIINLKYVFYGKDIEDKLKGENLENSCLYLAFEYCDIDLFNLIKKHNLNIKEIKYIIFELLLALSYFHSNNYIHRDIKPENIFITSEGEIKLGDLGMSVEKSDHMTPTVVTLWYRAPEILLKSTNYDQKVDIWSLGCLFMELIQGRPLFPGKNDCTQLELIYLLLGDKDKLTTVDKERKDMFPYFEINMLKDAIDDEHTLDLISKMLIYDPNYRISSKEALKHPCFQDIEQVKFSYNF
For test [7], the target named is Protein kinase 7 (PK7), Plasmodium falciparum 3D7 (PF3D7_0213400) (UniProt Q7YTF7). The test is described as follows: inhibition of Plasmodium PK7 catalytic activity – biochemical, TCAMS antimalarial set, Kinase-Glo luminescence (AID 1159587). Particulars: recombinant PfPK7, Kinase-Glo ATP depletion luminescence.
Protein kinase 7 (PK7), Plasmodium falciparum 3D7 (PF3D7_0213400), sequence (Q7YTF7 1-343): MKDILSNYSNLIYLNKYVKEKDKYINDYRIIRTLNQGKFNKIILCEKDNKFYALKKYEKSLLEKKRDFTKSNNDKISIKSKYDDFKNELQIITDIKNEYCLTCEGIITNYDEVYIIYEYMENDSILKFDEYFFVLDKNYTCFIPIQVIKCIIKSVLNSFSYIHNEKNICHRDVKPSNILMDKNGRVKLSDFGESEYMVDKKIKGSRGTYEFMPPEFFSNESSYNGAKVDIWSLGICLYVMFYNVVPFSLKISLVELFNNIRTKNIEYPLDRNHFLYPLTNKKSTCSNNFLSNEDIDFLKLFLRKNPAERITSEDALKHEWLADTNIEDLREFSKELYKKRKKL
Test [8] deals with Calcium-dependent protein kinase 4 (Plasmodium falciparum (isolate 3D7)) (UniProt Q8IBS5). Briefly: PfCDPK4 kinase inhibitors, biochemical, TCAMS library (AID 1159588; cut-off not given, nearly all actives have IC50 up to about 0.91 µM). The note with it: recombinant PfCDPK4, Kinase-Glo ATP depletion luminescence.
Calcium-dependent protein kinase 4 (Plasmodium falciparum (isolate 3D7)), sequence (Q8IBS5 whole entry, looked up): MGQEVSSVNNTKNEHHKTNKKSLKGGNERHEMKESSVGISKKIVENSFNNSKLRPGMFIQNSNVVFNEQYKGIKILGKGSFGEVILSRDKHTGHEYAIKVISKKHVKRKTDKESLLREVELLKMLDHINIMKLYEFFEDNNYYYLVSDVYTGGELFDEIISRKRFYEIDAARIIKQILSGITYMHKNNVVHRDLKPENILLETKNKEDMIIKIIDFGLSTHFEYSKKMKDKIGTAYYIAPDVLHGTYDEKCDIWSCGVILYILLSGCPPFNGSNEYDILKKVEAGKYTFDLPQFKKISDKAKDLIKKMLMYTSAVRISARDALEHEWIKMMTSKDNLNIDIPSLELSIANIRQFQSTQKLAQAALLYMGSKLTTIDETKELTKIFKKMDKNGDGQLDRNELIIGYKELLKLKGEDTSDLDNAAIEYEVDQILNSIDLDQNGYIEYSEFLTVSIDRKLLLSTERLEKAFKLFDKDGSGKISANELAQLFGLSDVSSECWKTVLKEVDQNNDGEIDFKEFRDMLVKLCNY

L-lactate dehydrogenase (Plasmodium falciparum (isolate CDC / Honduras)), sequence (Q27743 whole entry, looked up): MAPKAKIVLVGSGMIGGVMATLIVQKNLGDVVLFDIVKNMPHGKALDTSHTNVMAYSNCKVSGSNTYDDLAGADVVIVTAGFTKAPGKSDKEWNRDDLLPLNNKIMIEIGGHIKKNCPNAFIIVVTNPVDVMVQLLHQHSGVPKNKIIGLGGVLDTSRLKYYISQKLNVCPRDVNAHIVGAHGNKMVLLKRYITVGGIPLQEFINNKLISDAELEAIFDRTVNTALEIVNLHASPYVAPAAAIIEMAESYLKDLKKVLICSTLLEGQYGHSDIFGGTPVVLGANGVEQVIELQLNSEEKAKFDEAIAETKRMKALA

Turning to `O=C(Nc1cccc(-c2csc(-c3nc4ccccc4[nH]3)c2)c1)c1cccnc1`, the growth inhibition in test [1] was 45%; in test [4] it was 98% (active). Further, the inhibition – broadly, the drop in the measured response relative to a control, in per cent – in test [2] is 18%; in test [3] it was -5%. Besides, the result in test [5], in test [6], in test [7] and in test [8] was inactive.
With `O=C(NC1CCN(CCN2CCc3ccccc3CC2)CC1)c1ccc(-c2ccc(C(F)(F)F)cc2)cc1`, the values for the growth inhibition in test [1] and in test [4] were 43% and 99% (active), respectively. Besides, the inhibition in test [2] was 45%; in test [3], -4%. The result in test [5], in test [6], in test [7] and in test [8] was inactive.
Turning to `Cc1cnc(NC(=O)c2cn(-c3ccccc3)nc2-c2cccs2)s1`, the values for the growth inhibition in test [1] and in test [4] were 1% and 91% (active), respectively. The inhibition in test [2] was -5%; in test [3] it was -1%. The result in test [5], in test [6], in test [7] and in test [8] was inactive.
As for `NC(N)=Nc1ccc(C(=O)O)c(O)c1`, the growth inhibition in test [1] is 1%; in test [4], 94% (active). In addition, the inhibition in test [2] and in test [3] was -3% throughout. Moreover, the result in test [5], in test [6], in test [7] and in test [8] was inactive.
For `CCc1ccc(NC(=O)c2cccc(CN3CCCN(Cc4ccc(OC)cc4)CC3)c2)cc1`, the growth inhibition in test [1] is -6%; in test [4], 97% (active). Besides, the inhibition in test [2] is 35%; in test [3], 5%. For the same compound, the result in test [5], in test [6], in test [7] and in test [8] was inactive.
Take `CCc1ccc(O)c(-c2cc(C(=O)Nc3ccc(OC)c(Cl)c3)[nH]n2)c1`: the growth inhibition in test [1] is 97% (active); in test [4], 93% (active). Also, the inhibition in test [2] was 15%; in test [3], -1%. Besides, the result in test [5], in test [6], in test [7] and in test [8] was inactive.
`O=C(/C=C/c1ccc(Br)cc1)NCCCCCN1CCC(c2c[nH]c3ccccc23)CC1`: the growth inhibition in test [1] is 19%; in test [4] it was 99% (active). Besides, the inhibition in test [2] was 73% (active); in test [3], -2%. For the same compound, the outcome in test [5], in test [6], in test [7] and in test [8] was inactive.
In the case of `O=C(C=Cc1ccc(Cl)c(Cl)c1)NCCCCCN1CCC(CCCNC(=O)[C@@H]2C[C@H]2c2ccccc2)CC1`, the growth inhibition in test [1] is 12%; in test [4], 95% (active). In addition, the inhibition in test [2] is 45%; in test [3], -1%. For the same compound, the outcome in test [5], in test [6], in test [7] and in test [8] was inactive.
As for `O=C(Nc1ccc(-c2ccccc2)cc1)Nc1cccc(Cn2ncc(N3CCCNCC3)c(Cl)c2=O)c1`, the results for the growth inhibition in test [1] and in test [4] were 52% (active) and 102% (active), respectively. Moreover, the inhibition is 14% in test [2] and -1% in test [3]. The outcome in test [5], in test [6], in test [7] and in test [8] was inactive.
As to `C=CCc1ccc(C2CCN(CCCCNC(=O)c3ccc(NC(=O)c4ccc(Cl)cc4)cc3)CC2)cc1`, the growth inhibition in test [1] is 97% (active); in test [4], 101% (active). The inhibition in test [2] is 27%; in test [3], -5%. The outcome in test [5], in test [6], in test [7] and in test [8] was inactive.
On to `CC[C@H](N=C(Nc1ccc(-c2ccccc2)cc1)Nc1ccc(C#N)cc1O)c1ccccc1`, for which the growth inhibition is 97% (active) in test [1] and 99% (active) in test [4]. In addition, the figures for the inhibition in test [2] and in test [3] were -6% and 4%, respectively. In addition, the result in test [5], in test [6], in test [7] and in test [8] was inactive.
In the case of `C=Cc1ccc(-c2c(C)[nH]c(C)c(Br)c2=O)cc1`, the growth inhibition in test [1] is 96% (active); in test [4], 98% (active). For the same compound, the inhibition was -2% in test [2] and -3% in test [3]. Also, the outcome in test [5], in test [6], in test [7] and in test [8] was inactive.
Take `Oc1cc(Nc2ccnc3cc(I)ccc23)ccc1F`: the growth inhibition in test [1] and in test [4] was 99% (active) in each case. Moreover, the inhibition in test [2] is -6%; in test [3], 0%. Moreover, the outcome in test [5], in test [6], in test [7] and in test [8] was inactive.
Take `Cc1ccc(C(=O)Nc2ccc(-c3nc4ccccc4[nH]3)cc2)cc1S(=O)(=O)N1CCOCC1`: the growth inhibition in test [1] is 16%; in test [4], 90% (active). Moreover, the inhibition is 56% (active) in test [2] and 4% in test [3]. In addition, the outcome in test [5], in test [6], in test [7] and in test [8] was inactive.
For the compound `COc1ccc(-c2ccc(NC(=O)c3cccc(Cl)c3)cc2)cc1CN(C)CCO`, the growth inhibition in test [1] is 52% (active); in test [4], 89% (active). Also, the values for the inhibition in test [2] and in test [3] were 39% and -4%, respectively. Moreover, the outcome in test [5], in test [6], in test [7] and in test [8] was inactive.
In the case of `CC(Cc1ccc(OCCN2CCN(c3cccc(C(F)(F)F)c3)CC2)cc1)NCC(O)c1cccc(C(F)(F)F)c1` (stereo not given), the growth inhibition in test [1] was 91% (active); in test [4], 97% (active). Moreover, the inhibition in test [2] was 11%; in test [3] it was 0%. In addition, the result in test [5], in test [6], in test [7] and in test [8] was inactive.
As for `CC(=O)N(C)c1ccc(C(=O)Nc2cccc(-c3cccc(-c4nc5c(C)cccc5[nH]4)c3)c2)cc1`, the growth inhibition in test [1] was 30%; in test [4], 89% (active). In addition, the values for the inhibition in test [2] and in test [3] were 11% and -2%, respectively. Also, the result in test [5], in test [6], in test [7] and in test [8] was inactive.
Take `CC(C)NC(=O)c1cccc(-c2cccc(OCCN3CCSCC3c3ccccc3)c2)c1` (stereo not given): the results for the growth inhibition in test [1] and in test [4] were 45% and 89% (active), respectively. Besides, the inhibition in test [2] is 24%; in test [3], 2%. Moreover, the outcome in test [5], in test [6], in test [7] and in test [8] was inactive.
With `CC(C)c1ccc(NC(=O)N[C@H]2CCN(CCCCCNC(=O)/C=C/c3ccc(Cl)c(Cl)c3)C2)cc1`, the growth inhibition in test [1] is 14%; in test [4] it was 100% (active). Besides, the inhibition in test [2] is 56% (active); in test [3], 7%. Moreover, the result in test [5], in test [6], in test [7] and in test [8] was inactive.
`Cc1ccc(NC(=O)Nc2ccc(Cl)c(C(F)(F)F)c2)cc1-c1ccc(C(=O)NCCN2CCOCC2)cc1`: the growth inhibition was 31% in test [1] and 98% (active) in test [4]. In addition, the inhibition in test [2] was 52% (active); in test [3] it was 0%. The outcome in test [5], in test [6], in test [7] and in test [8] was inactive.
